# “And” between values parts separate entries of the source, which are not always exact repeats. Equal values may be shown once. Records with an inconclusive call do not appear. Entries that show only a call come without a potency. Some compounds were tested as several samples or in several runs, with calls that do not always agree. The source made the active and inactive calls. The call rests on the fitted dose curve; in most records, active means well fitted curve in the direction sought with a large enough effect in the repeat runs; inconclusive means weak or mixed curves; inactive means no such curve, though single readings can be large; an effect the other way counts as inactive or inconclusive.
# Biological target: Cytochrome P450 1A2 (Homo sapiens) (UniProt P05177)
# Test: Cytochrome P450 Family 1 Subfamily A Member 2 (CYP1A2) small molecule antagonists: luciferase reporter qHTS assay (AID 1671199)
# Conditions: P450-Glo CYP1A2 enzyme, luciferin luminescence, 1 h; series mostly up to 115 µM
# In short: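 Quantitative high-throughput format using the P450-Glo CYP1A2 system. Reaction initiated by NADPH regeneration solution, 1 h at room temperature, then stopped with detection reagent; luminescence measured 20 min later.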
# Further: nearly all actives have a fitted effect of over 50% in size.
# Potency means the concentration at half of the fitted maximal effect.
# Chain of Cytochrome P450 1A2 (Homo sapiens) (P05177 whole entry, looked up): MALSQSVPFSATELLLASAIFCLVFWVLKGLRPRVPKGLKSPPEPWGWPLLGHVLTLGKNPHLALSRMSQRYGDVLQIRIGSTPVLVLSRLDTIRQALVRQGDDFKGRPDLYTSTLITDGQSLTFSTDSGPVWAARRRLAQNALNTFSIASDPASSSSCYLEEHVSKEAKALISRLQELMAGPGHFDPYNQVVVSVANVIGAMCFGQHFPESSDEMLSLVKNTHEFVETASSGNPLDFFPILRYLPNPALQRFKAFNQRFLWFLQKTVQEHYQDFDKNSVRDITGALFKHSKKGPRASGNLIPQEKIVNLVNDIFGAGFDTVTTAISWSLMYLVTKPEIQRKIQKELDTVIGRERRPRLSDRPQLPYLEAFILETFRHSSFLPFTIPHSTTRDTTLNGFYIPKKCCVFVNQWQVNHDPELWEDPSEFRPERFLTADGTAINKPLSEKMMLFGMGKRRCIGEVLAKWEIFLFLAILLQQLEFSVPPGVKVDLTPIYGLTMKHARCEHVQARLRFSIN
row,SMILES,Potency
1,CCOC(=O)c1cn2nc(OP(=S)(OCC)OCC)cc2nc1C,8.94 µM (active)
2,O=C(O)C(F)(F)C(F)(F)C(F)(F)C(F)(F)C(F)(F)F,inactive
3,O=C(O)c1ccc(=O)[nH]c1,inactive
4,O=C(O)C(Cl)(Cl)Br,inactive
5,Cc1nc2ccccc2c(=O)n1-c1ccccc1Cl,inactive
6,N#CC(C#N)=C(C#N)C#N,41.7 µM (active)
7,COc1cc(CC(C)N)c(OC)cc1Br (centres undefined),5.2 µM (active)
8,O=C(CCl)CCl,inactive
9,CCCCC(CC)COC(=O)c1c(Br)c(Br)c(Br)c(Br)c1C(=O)OCC(CC)CCCC (centres undefined),inactive
10,O=P(OCC(Br)CBr)(OCC(Br)CBr)OCC(Br)CBr (centres undefined),7.19 µM (active) and 9.52 µM (active)
11,COc1ccc2c(c1OC)C(=O)O[C@H]2[C@@H]1c2cc3c(cc2CCN1C)OCO3,inactive
12,CC(C)(C)N(NC(=O)c1ccc(Cl)cc1)C(=O)c1ccccc1,39.7 µM (active)
13,NCCc1cc(O)c(O)cc1O,inactive
14,C[Si](Cn1cncn1)(c1ccc(F)cc1)c1ccc(F)cc1,32.8 µM (active) and 20 µM (active)
15,COc1cc(C[C@@H](C)N)c(OC)cc1Br,36.5 µM (active)
16,C[C@H]1[C@@H]2Cc3ccc(O)cc3[C@@]1(C)CCN2C,inactive
17,O=[N+]([O-])c1cc(Cl)c(Cl)cc1Cl,5.61 µM (active)
18,CCOC(C(=O)OCCN(C)C)(c1ccccc1)c1ccccc1,inactive
19,CCCCCCCCCCCC[N+](C)(C)CCOc1ccccc1,79.7 µM (active) and inactive
20,COC(=O)Cc1ccccc1,inactive
21,O=C(N[C@H]1CN2CCC1CC2)c1ccc2c(c1)OCCO2,inactive
22,CCCCC#N,inactive
23,Nc1c(Br)cc(Br)c2c1C(=O)c1ccccc1C2=O,0.168 µM (active)
24,CC(CC(C(N)=O)(c1ccccc1)c1ccccc1)N(C)C (centres undefined),inactive
25,CC(C)(C)NCC(O)c1cc(Cl)c(N)c(C(F)(F)F)c1 (centres undefined),inactive

# Biological target: Voltage-gated inwardly rectifying potassium channel KCNH2 (Homo sapiens) (UniProt Q12809)
# Test: Human Ether-a-go-go-Related Gene (hERG) channel small molecule antagonists: fluorescence cell-based qHTS assay (AID 1671200);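 on activity change, negative = inhibition: hERG-expressing U2OS cells given a thallium stimulus after FluxOR II dye loading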
# Conditions: hERG-U2OS cells, FluxOR thallium flux fluorescence; series mostly up to 76.8 µM
# In short: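 Channel function was assessed by thallium flux. Cells seeded the previous day and kept at 37 C took up FluxOR II dye over 1 h in the dark at room temperature, then sat another 10 min before stimulation.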
# Chain of Voltage-gated inwardly rectifying potassium channel KCNH2 (Homo sapiens) (Q12809 whole entry, looked up): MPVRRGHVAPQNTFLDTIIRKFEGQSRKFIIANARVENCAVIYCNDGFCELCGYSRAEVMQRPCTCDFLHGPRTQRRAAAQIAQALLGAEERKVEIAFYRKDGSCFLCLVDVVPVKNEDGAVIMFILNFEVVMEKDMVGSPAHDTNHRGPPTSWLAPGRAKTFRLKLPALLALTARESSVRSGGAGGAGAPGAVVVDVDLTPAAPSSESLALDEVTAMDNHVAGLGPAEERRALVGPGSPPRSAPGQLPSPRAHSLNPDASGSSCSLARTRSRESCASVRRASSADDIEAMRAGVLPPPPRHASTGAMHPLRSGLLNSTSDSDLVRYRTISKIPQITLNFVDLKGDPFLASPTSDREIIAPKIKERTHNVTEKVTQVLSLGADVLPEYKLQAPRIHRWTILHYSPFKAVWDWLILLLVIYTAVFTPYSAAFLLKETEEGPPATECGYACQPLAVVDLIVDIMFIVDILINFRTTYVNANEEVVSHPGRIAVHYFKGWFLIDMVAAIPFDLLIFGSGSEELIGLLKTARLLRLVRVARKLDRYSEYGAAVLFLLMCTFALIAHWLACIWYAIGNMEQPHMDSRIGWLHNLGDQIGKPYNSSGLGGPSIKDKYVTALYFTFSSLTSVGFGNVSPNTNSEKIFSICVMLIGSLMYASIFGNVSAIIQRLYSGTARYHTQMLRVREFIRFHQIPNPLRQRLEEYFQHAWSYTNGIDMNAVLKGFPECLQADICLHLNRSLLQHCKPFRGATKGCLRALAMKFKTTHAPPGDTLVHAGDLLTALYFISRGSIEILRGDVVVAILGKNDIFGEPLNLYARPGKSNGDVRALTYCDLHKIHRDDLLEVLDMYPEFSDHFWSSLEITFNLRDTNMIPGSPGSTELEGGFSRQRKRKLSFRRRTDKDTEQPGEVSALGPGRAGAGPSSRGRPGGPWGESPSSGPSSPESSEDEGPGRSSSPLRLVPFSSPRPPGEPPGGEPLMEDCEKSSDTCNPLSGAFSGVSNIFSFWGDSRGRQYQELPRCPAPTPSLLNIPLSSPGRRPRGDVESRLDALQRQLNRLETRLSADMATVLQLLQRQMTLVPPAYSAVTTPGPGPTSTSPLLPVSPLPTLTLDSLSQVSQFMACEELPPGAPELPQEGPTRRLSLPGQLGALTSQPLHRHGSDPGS
SMILES,Potency,"activity change, negative = inhibition"
C=C(Cl)Cl,inactive,–
O=C(O)C(F)(F)C(F)(F)C(F)(F)C(F)(F)C(F)(F)F,inactive,–
O=C(O)c1ccc(=O)[nH]c1,inactive,–
CC(=O)NNc1ccccc1,inactive,–
N#CC(C#N)=C(C#N)C#N,inactive,–
C=CC(C)(CCC=C(C)C)OC(=O)c1ccccc1N (centres undefined),inactive,–
COc1cc(CC(C)N)c(OC)cc1Br (centres undefined),inactive,–
O=C(CCl)CCl,inactive,–
CCCCC(CC)COC(=O)c1c(Br)c(Br)c(Br)c(Br)c1C(=O)OCC(CC)CCCC (centres undefined),inactive,–
O=P(OCC(Br)CBr)(OCC(Br)CBr)OCC(Br)CBr (centres undefined),12.5 µM (active) and 18.5 µM (active),–
O=C(Cl)OCCOCCOC(=O)Cl,inactive,–
Cc1ncc(C[n+]2csc(CCO)c2C)c(N)n1,inactive,–
N#CC(C#N)=Cc1ccc(O)c(O)c1,inactive,–
CC(C)(C)N(NC(=O)c1ccc(Cl)cc1)C(=O)c1ccccc1,inactive,–
NCCc1cc(O)c(O)cc1O,inactive,–
C[Si](Cn1cncn1)(c1ccc(F)cc1)c1ccc(F)cc1,45.1 µM (active),–
COc1cc(C[C@@H](C)N)c(OC)cc1Br,inactive,–
CNC(=O)Oc1cccc(N=CN(C)C)c1,inactive,–
O=[N+]([O-])c1cc(Cl)c(Cl)cc1Cl,inactive,–
CCOC(C(=O)OCCN(C)C)(c1ccccc1)c1ccccc1,inactive,–
COC(=O)Cc1ccccc1,inactive,–
O=C(N[C@H]1CN2CCC1CC2)c1ccc2c(c1)OCCO2,inactive,–
CCCCC#N,inactive,–
ClCc1ccccc1Cl,inactive,–
CC(C)(C#N)C(C)(C)C#N,inactive,–
COc1ccc(C(=O)c2c(C)n(CCN3CCOCC3)c3ccccc23)cc1,inactive,–
Nc1c(Br)cc(Br)c2c1C(=O)c1ccccc1C2=O,–,-6.02% [at 15.8 µM] (inactive)
C=CCOC(=O)C(C)(C)OC(=O)c1cc(-n2c(=O)cc(C(F)(F)F)n(C)c2=O)ccc1Cl,inactive,–
O=C(NCNC(=O)NC1C(=O)NC(=O)N1CO)NC1C(=O)NC(=O)N1CO (centres undefined),inactive,–

# Biological target: Cytochrome P450 3A4 (Homo sapiens) (UniProt P08684)
# Test: Cytochrome P450 Family 3 Subfamily A Member 4 (CYP3A4) small molecule antagonists: luciferase reporter qHTS assay (AID 1671201)
# Conditions: P450-Glo CYP3A4 enzyme, luciferin luminescence, 1 h; series mostly up to 115 µM
# In short: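 Compounds in DMSO were pin-transferred onto CYP3A4 enzyme-substrate mix and held 10 min at room temperature. NADPH regenerating solution started the reaction for 1 h; luciferin detection reagent stopped it, and luminescence was read after 20 min.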
# Chain of Cytochrome P450 3A4 (Homo sapiens) (P08684 whole entry, looked up): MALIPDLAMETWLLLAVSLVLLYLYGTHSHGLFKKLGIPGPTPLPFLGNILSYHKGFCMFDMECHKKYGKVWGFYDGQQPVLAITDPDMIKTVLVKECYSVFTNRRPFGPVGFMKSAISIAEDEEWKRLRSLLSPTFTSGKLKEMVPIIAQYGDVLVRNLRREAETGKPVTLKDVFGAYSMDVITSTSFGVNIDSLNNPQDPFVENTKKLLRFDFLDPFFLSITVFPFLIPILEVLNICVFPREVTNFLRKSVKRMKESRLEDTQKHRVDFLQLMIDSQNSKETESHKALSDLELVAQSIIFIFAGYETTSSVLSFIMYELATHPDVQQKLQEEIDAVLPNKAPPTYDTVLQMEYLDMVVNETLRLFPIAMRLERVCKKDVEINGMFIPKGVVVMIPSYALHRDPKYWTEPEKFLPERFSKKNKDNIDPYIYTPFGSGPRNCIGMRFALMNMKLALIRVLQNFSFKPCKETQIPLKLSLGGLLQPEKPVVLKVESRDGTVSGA
SMILES,Potency,"activity change, negative = inhibition"
C=C(Cl)Cl,inactive,–
CCOC(=O)c1cn2nc(OP(=S)(OCC)OCC)cc2nc1C,28.3 µM (active),–
O=C(O)C(F)(F)C(F)(F)C(F)(F)C(F)(F)C(F)(F)F,inactive,–
O=C(O)c1ccc(=O)[nH]c1,inactive,–
O=C(O)C(Cl)(Cl)Br,inactive,–
Cc1nc2ccccc2c(=O)n1-c1ccccc1Cl,inactive,–
CC(Oc1cc(Cl)c(Cl)cc1Cl)C(=O)O (centres undefined),inactive,–
N#CC(C#N)=C(C#N)C#N,20.9 µM (active),–
O=C(CCl)CCl,inactive,–
CCCCC(CC)COC(=O)c1c(Br)c(Br)c(Br)c(Br)c1C(=O)OCC(CC)CCCC (centres undefined),inactive,–
O=C(Cl)OCCOCCOC(=O)Cl,inactive,–
N#CC(C#N)=Cc1ccc(O)c(O)c1,inactive,–
CC(C)(C)N(NC(=O)c1ccc(Cl)cc1)C(=O)c1ccccc1,7.92 µM (active),–
C[Si](Cn1cncn1)(c1ccc(F)cc1)c1ccc(F)cc1,104 nM (active) and 126 nM (active),–
O=[N+]([O-])c1cc(Cl)c(Cl)cc1Cl,inactive,–
CCCCCCCCCCCC[N+](C)(C)CCOc1ccccc1,inactive,–
COC(=O)Cc1ccccc1,inactive,–
O=C(N[C@H]1CN2CCC1CC2)c1ccc2c(c1)OCCO2,inactive,–
CCCCC#N,inactive,–
ClCc1ccccc1Cl,inactive,–
CC(C)(C#N)C(C)(C)C#N,inactive,–
Nc1c(Br)cc(Br)c2c1C(=O)c1ccccc1C2=O,–,1.74% [at 23.6 µM] (inactive)
C=CCOC(=O)C(C)(C)OC(=O)c1cc(-n2c(=O)cc(C(F)(F)F)n(C)c2=O)ccc1Cl,0.553 µM (active),–
CC(CC(C(N)=O)(c1ccccc1)c1ccccc1)N(C)C (centres undefined),inactive,–
CC(C)(C)NCC(O)c1cc(Cl)c(N)c(C(F)(F)F)c1 (centres undefined),inactive,–
